{
  "source": "PubChem BioAssay (Tox21)",
  "note": "Results filed as inconclusive are left out. A call without a number means that no potency is given here. Activity calls are given as the source filed them. Calls follow the shape of the full dose curve.",
  "data": [
    {"assay": "p53 small molecule agonists, cell-based qHTS assay with human liver microsomes (AID 1963577);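 also: p53 response element beta-lactamase reporter cells with liver microsomes plus NADPH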", "settings": "HCT-116 p53RE-bla with human liver microsomes, ratio, 16 h; series mostly up to 66 µM", "description": "National Center for Advancing Translational Sciences [NCATS]\nDivision of Preclinical Innovation [DPI]\nU.S. Environmental Protection Agency [EPA]\nNational Institutes of Environmental Health Sciences [NIEHS]\nNational Toxicology Program [NTP]\nU.S. Food and Drug Administration [FDA]\np53, a tumor suppressor protein, is activated following cellular insult, including DNA damage and other cellular stresses. The activation of p53 regulates cell fate by inducing DNA repair, cell cycle arrest, apoptosis, or cellular senescence. The activation of p53, therefore, is a good indicator of DNA damage and other cellular stresses. […] The activation of the reporter gene under culture conditions can be detected by fluorescence intensity.\nTox21 Assay Protocol Summary:\nThe p53RE-bla cells were dispensed at 4,000cells/3ul/well in 1536-well black-clear bottom plates. After the assay plates were incubated at 37 C, 5% CO2 incubator for 5 hours, 23 nL of compounds dissolved in DMSO, positive controls or DMSO only was transferred to the assay plate. Following compound addition, 3 uL of human liver microsomes (XenoTech, Kansas City, KS) at final concentration of 0.5 mg/mL and 1uL of Beta-Nicotinamide adenine dinucleotide 2-phosphate (NADPH) at final concentration of 0.5 mg/mL were transferred to the assay plate. The plates were incubated at 37 C for 16 hours. 1 uL of LiveBLAzer detection mixture was added to each well and the plates were incubated at room temperature in the dark for 2 h.", "values": [
      {"smiles": "CC(C)(C)NC[C@H](O)c1ccc(O)cc1Cl", "Potency": "inactive"},
      {"smiles": "Clc1ccc(Oc2ccccc2)cc1", "Potency": "inactive"},
      {"smiles": "Nc1ccc(Cc2ccc(N)c(Cl)c2)cc1Cl", "Potency": "inactive"},
      {"smiles": "NC1=NC(=O)C(c2ccccc2)O1", "note": "(stereo not given)", "Potency": "inactive"},
      {"smiles": "COC(=O)C(C)Oc1ccc(Oc2ccc(Cl)cc2Cl)cc1", "note": "(stereo not given)", "Potency": "inactive"},
      {"smiles": "CCCCCl", "Potency": "inactive"},
      {"smiles": "C=CC(C)(CCC=C(C)C)OC(=O)c1ccccc1N", "note": "(stereo not given)", "Potency": "inactive"},
      {"smiles": "CN=CNc1ccc(C)cc1C", "Potency": "inactive"},
      {"smiles": "Cc1ncc(C[n+]2csc(CCO)c2C)c(N)n1", "Potency": "inactive"},
      {"smiles": "CC(O)(CS(=O)(=O)c1ccc(F)cc1)C(=O)Nc1ccc(C#N)c(C(F)(F)F)c1", "note": "(stereo not given)", "Potency": "inactive"},
      {"smiles": "O=NN1CCNCC1", "Potency": "inactive"},
      {"smiles": "OC(Cc1ccccc1Cl)(Cn1[nH]cnc1=S)C1(Cl)CC1", "note": "(stereo not given)", "Potency": "inactive"},
      {"smiles": "COC(=O)N(C(=O)N1CO[C@@]2(C(=O)OC)Cc3cc(Cl)ccc3C2=N1)c1ccc(OC(F)(F)F)cc1", "Potency": "inactive"},
      {"smiles": "Cn1[nH]nnc1=S", "Potency": "inactive"},
      {"smiles": "Cc1cc(C)c(C(=O)P(=O)(c2ccccc2)c2ccccc2)c(C)c1", "Potency": "inactive"},
      {"smiles": "CCOc1nc(C(Cl)(Cl)Cl)ns1", "Potency": "inactive"},
      {"smiles": "Oc1ccccc1Br", "Potency": "inactive"},
      {"smiles": "Clc1cccc(N2CCNCC2)c1", "Potency": "inactive"},
      {"smiles": "Cc1cc(C(C)(C)c2ccc(O)c(C)c2)ccc1O", "Potency": "inactive"},
      {"smiles": "N[C@@H](Cc1ccc(Oc2cc(I)c(O)c(I)c2)c(I)c1)C(=O)O", "Potency": "inactive"},
      {"smiles": "Nc1nc(N)c(N)c(N)n1", "Potency": "inactive"},
      {"smiles": "CCCN(CCC)CCc1c[nH]c2ccccc12", "Potency": "inactive"},
      {"smiles": "CN(CCCC(O)c1cccnc1)N=O", "note": "(stereo not given)", "Potency": "inactive"},
      {"smiles": "CCOc1ccc(C(C)(C)COCc2cccc(Oc3ccccc3)c2)cc1", "Potency": "inactive"},
      {"smiles": "N[C@@H]1C[C@H]1c1ccccc1", "Potency": "inactive"},
      {"smiles": "Clc1ccc2ccccc2c1", "Potency": "inactive"},
      {"smiles": "O=C(N[C@@H]1N=C(c2ccccc2F)c2cccc3c2N(CC3)C1=O)c1cc2ccccc2[nH]1", "Potency": "inactive"},
      {"smiles": "Oc1ccc(Cc2ccc(O)cc2)cc1", "Potency": "inactive"},
      {"smiles": "C=CCOC(C)=O", "Potency": "inactive"},
      {"smiles": "CO/C=C(/C(=O)OC)c1ccccc1Oc1cc(Oc2ccccc2C#N)ncn1", "Potency": "inactive"},
      {"smiles": "O=C(O)/C=C\\C(=O)O", "Potency": "inactive"},
      {"smiles": "COC(=O)C(C)N(C(=O)Cc1ccccc1)c1c(C)cccc1C", "note": "(stereo not given)", "Potency": "inactive"},
      {"smiles": "CCCCCCCCCC(=O)O[C@H]1CC[C@H]2[C@@H]3CCC4=CC(=O)CC[C@@H]4[C@H]3CC[C@]12C", "Potency": "inactive"},
      {"smiles": "CC(=O)Nc1cc([As](=O)(O)O)ccc1O", "Potency": "inactive"},
      {"smiles": "C=CCc1ccc(OC(=O)Cc2ccccc2)c(OC)c1", "Potency": "inactive"},
      {"smiles": "C#CC1(O)CCCCC1", "Potency": "inactive"},
      {"smiles": "CN1C[C@@H](NS(=O)(=O)N(C)C)C[C@@H]2c3cccc4c3c(cn4C)C[C@H]21", "Potency": "inactive"},
      {"smiles": "O=C1c2ccccc2C(=O)C1C(=O)C(c1ccccc1)c1ccc(Cl)cc1", "note": "(stereo not given)", "Potency": "inactive"},
      {"smiles": "CC[C@]1(O)CC[C@H]2[C@@H]3CCC4=CCCC[C@@H]4[C@H]3CC[C@@]21C", "Potency": "inactive"},
      {"smiles": "CC(C)(C#N)C(C)(C)C#N", "Potency": "inactive"}
    ]}
  ]
}
